The values below come from the supplement of paper PMC11417369.

± gives the standard deviation of the averaged measurements. In all, about 25,000 sequences were measured (“ln(normalized median fluorescence intensity)”: median about 8.6, highest 2% from about 10 on). Shown is part of a subset that was picked to be rich in the highest values.

This assay deals with PfAP2-EXP AP2 domain (GST-tagged). Kind of assay: gcPBM binding intensity (ln(normalized median fluorescence intensity)); higher = stronger DNA binding. Summed up:
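GST-tagged P. falciparum DNA-binding domains, expressed in E. coli (about 25 μg on average), were applied for 1 h to an Agilent 4 × 180k array of primer-extended double-stranded 36-bp intergenic genomic probes plus negative controls. The binding buffer was 1× PBS with 1% milk, 0.2 mg/ml BSA, 0.5% salmon testes DNA and 0.03% Triton X-100. Bound protein was detected with Alexa488 anti-GST antibody and scanned at 488 nm. Binding intensity is the highest Masliner-normalised natural-log median intensity across replicate spots of either probe orientation.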
“TAATTGTAGACATGCACACACAAATATTATATATGT [CACACA_site845]”: the “gcPBM binding intensity (ln)” value is 8.72 ± 0.45.
For the sequence “ATATTTTATTATTGTTGTACTTTTTTTTGATTGTTT [XGTACX_site4090]”, the “gcPBM binding intensity (ln)” value amounted to 8.81 ± 0.42.
As for “TAAAAGAAATATACATGTACATAAATATATATATAT [XGTACX_site1276]”, the “gcPBM binding intensity (ln)” value stood at 9.86 ± 0.2.
With “TAGCGTACATTTCATTGTAATCATAAAAAATAAAGA [CACACA_negctrl_site447]”, the “gcPBM binding intensity (ln)” value was determined as 8.56 ± 0.49.
Take “TGTTTTTAAATTTAAATCAAAAAATAAAATAAAATA [GTGCAC_negctrl_site355]”: the “gcPBM binding intensity (ln)” value stood at 8.34 ± 0.48.
On to “TTTTTTCTTTTTTTTTGTACATATAATATTTATGTT [XGTACX_site302]”, for which the “gcPBM binding intensity (ln)” value was 8.62 ± 0.4.
Consider “TTTGTCATTTTATTATGTACTCAGCATATAGGGGGG [XGTACX_site505]”, for which the “gcPBM binding intensity (ln)” value is 10.7 ± 0.13.
Regarding “AACGAAATCATCAAGTGTACTAGTTTATTATTAATA [XGTACX_site6161]”, the “gcPBM binding intensity (ln)” value came to 8.38 ± 0.42.
The figure for “TAAAATGTACAGGACGCACACACATATATATATATA [CACACA_site3673]” is 10.1 ± 0.22; for “TTTATATTCTTAAGTGTGCACTATATATATATATAT [GTGCAC_site9719]” it is 10.38 ± 0.049; for “TATATATATATATATACATGCATACAATTTTATGAG [TGCATGCA_site466]” it is 10.2 ± 0.29.
Regarding “TTTATTCTCAAACACACACACATATATATATATATA [CACACA_site2895]”, the “gcPBM binding intensity (ln)” value worked out at 10.2 ± 0.51.
As for “AAATTATAATTAGGAACACACATATATATATATATA [CACACA_site3098]”, the “gcPBM binding intensity (ln)” value turned out to be 10.1 ± 0.33.
For the sequence “GAAATTATGTAAAAAAGTACTAACATACATATATAT [XGTACX_site1794]”, the “gcPBM binding intensity (ln)” value is 8.61 ± 0.32.
Turning to “ATATATATATATATATGTACATATATACATATATGT [XGTACX_site1521]”, the “gcPBM binding intensity (ln)” value amounted to 10 ± 0.49.
As for “ATTATAAGAAGGGGGGGTACATAAATATAAATGTAT [XGTACX_site5624]”, the “gcPBM binding intensity (ln)” value came out at 10.4 ± 0.2.
With “TAAGTTTTGTTCTTTTGTACATATAAGTATAGATCG [XGTACX_site4735]”, the “gcPBM binding intensity (ln)” value is 8.48 ± 0.33.
In the case of “AAAAAAAAAAAAAACACACACACACCCACATATACA [CACACA_site2663]”, the “gcPBM binding intensity (ln)” value is 8.53 ± 0.2.
Regarding “AATATAAGAATATATACACACATAAATACATACATA [CACACA_site4128]”, the “gcPBM binding intensity (ln)” value was 8.6 ± 0.31.
For “TATAAACGTATAATATGTACACACACATATATACAA [XGTACX_site1686]”, the “gcPBM binding intensity (ln)” value was determined as 8.43 ± 0.32.
As for “TATTATTTTTTTATTCTATTAAAAAGAAAAAAATGA [CACACA_negctrl_site407]”, the “gcPBM binding intensity (ln)” value turned out to be 7.95 ± 0.47.
Turning to “TATTGCCCTTGACACACACACATATAAATAAATATA [CACACA_site7220]”, the “gcPBM binding intensity (ln)” value came to 8.63 ± 0.37.
For the sequence “ATAAAATCAAAATATACACACAAGGGGGAAAATCAA [CACACA_site2809]”, the “gcPBM binding intensity (ln)” value was 8.96 ± 0.42.
“ATATAATAATTGTACACATGCACACACAAATATTAT [TGCATGCA_site204]”: the “gcPBM binding intensity (ln)” value came to 8.9 ± 0.29.
The figure for “ATATTAAGAATGTATACATGCATATATATATAGTAC [TGCATGCA_site219]” is 9.17 ± 0.42.
With “TTATTTTTATATTTCACACACATATACTTTTACATA [CACACA_site4097]”, the “gcPBM binding intensity (ln)” value came to 8.8 ± 0.47.
As for “TTTTCATATATTTATTGTACATATTACATATATAAT [XGTACX_site2425]”, the “gcPBM binding intensity (ln)” value stood at 8.71 ± 0.23.
Then “ATAAAAAAAAAAAAAAGTACACATATAAAAGTATTG [XGTACX_site8265]”, with 8.42 ± 0.41; and “AATGAACAGACGAGCACACACACACCCATATATATA [CACACA_site1018]”, with 8.85 ± 0.35.
For the sequence “AAAAAAAAAAGACACACACACATATAAATATAAATA [CACACA_site6899]”, the “gcPBM binding intensity (ln)” value came out at 8.75 ± 0.38.
Then “TATATATATATATATACATGCATATATATAATATAT [TGCATGCA_site763]”, with 10.1 ± 0.52; and “CCCCCCCACGAACACACACACATACATACCACATAT [CACACA_site7149]”, with 10.41 ± 0.028.
Then “CATACCTTTTAATGTACACACATTTCTTTTTTGTTA [CACACA_site892]”, with 8.88 ± 0.28; and “TTCTAACTTTTAAACACACAAATATAAATAAGTATA [CACACA_site7473]”, with 8.29 ± 0.62; and “AAAAAAATTAAACACACACACACATATATATATATA [CACACA_site4718]”, with 10.1 ± 0.25.
Consider “TTTAAATAAAATATTACACACTTAGAAAAATATATA [CACACA_site3663]”, for which the “gcPBM binding intensity (ln)” value amounted to 8.38 ± 0.28.
Take “AGATAAAAAAAGTACACACACACATATATATATATA [CACACA_site3072]”: the “gcPBM binding intensity (ln)” value was 10.2 ± 0.26.
As to “ATATATATATATATATGTACATATATTCGATTATTA [XGTACX_site557]”, the “gcPBM binding intensity (ln)” value was 10.29 ± 0.049.
On to “AACAGACGAAGACACACACACATATATATATATATA [CACACA_site1020]”, for which the “gcPBM binding intensity (ln)” value was 10.2 ± 0.21.
On to “CATATTAATATTATGGGTACATATAAATTTACATTC [XGTACX_site687]”, for which the “gcPBM binding intensity (ln)” value amounted to 8.64 ± 0.38.
The figure for “ATATAGTAAAATTATACACACATGAATTTTCCCATG [CACACA_site1770]” is 8.48 ± 0.49; for “ATATATATATATATATGTACATATATTTGTAATGTC [XGTACX_site8074]” it is 10.2 ± 0.43.
As for “TTATGTAAATAATTTTGTACTTAAATTATTATATAA [XGTACX_site1491]”, the “gcPBM binding intensity (ln)” value is 8.08 ± 0.4.
The figure for “TATAATAATACGTATTGTACTATTAGGTTAATTCGT [XGTACX_site264]” is 8.34 ± 0.33; for “TATTCTAGTCTGCTTACACACATATTTATATTTATA [CACACA_site7432]” it is 8.81 ± 0.54; for “CTTGAAAGATTTTATTGTACTCATAAGATACATTTC [XGTACX_site3178]” it is 8.31 ± 0.36.
In the case of “TAAATAAAAAAACACACACACATATATATATATATA [CACACA_site2269]”, the “gcPBM binding intensity (ln)” value was 10.2 ± 0.25.
With “TATGTAACAAAAAAAAGTACACATATATATAGTGTA [XGTACX_site7772]”, the “gcPBM binding intensity (ln)” value worked out at 8.52 ± 0.39.
Regarding “AAAAAAAAAAGAAAAAGTACATACATACATATATAT [XGTACX_site6405]”, the “gcPBM binding intensity (ln)” value was determined as 8.46 ± 0.36.
With “TATATATATATAAAGGTGCATATCTTTACGTATGTC [GTGCAC_site9665]”, the “gcPBM binding intensity (ln)” value is 9.99 ± 0.11.
As for “ATTTAAAACAAAAGTAGTACGTCTAATAAATTCAAC [XGTACX_site4344]”, the “gcPBM binding intensity (ln)” value is 8.45 ± 0.34.
The figure for “ATATAATAATAAGGCACACAAATTAAAATATAAAAA [CACACA_site3710]” is 8.79 ± 0.35.
Turning to “AAAAAAAAAGATCACACACACATAAATATAAACAAA [CACACA_site5285]”, the “gcPBM binding intensity (ln)” value came to 8.48 ± 0.26.
Take “CAAACAAATATATGTTGTACTTATTATATATACATA [XGTACX_site2998]”: the “gcPBM binding intensity (ln)” value is 8.38 ± 0.33.
Regarding “TAAATAAGTATTACTAGTACACACAAGTTGTTAATC [XGTACX_site7074]”, the “gcPBM binding intensity (ln)” value came to 8.57 ± 0.28.
As for “ATTTTATTTATATACACACACATATATATATTATAT [CACACA_site822]”, the “gcPBM binding intensity (ln)” value worked out at 8.77 ± 0.44.
Regarding “CATTCTACAATAAAAAGTACATATATATATTATATA [XGTACX_site921]”, the “gcPBM binding intensity (ln)” value was 8.43 ± 0.34.
